Screens: PubChem, several laboratories
Wnt bcat act: activators of Wnt/beta-catenin signaling | Wnt/beta-catenin reporter cell assay, activator, plate reader | AID 743398 | 300,000 compounds, 1.2% hits | activation, % at 9.35 µM; in the data active = activation above about 30%, passing the limit was not always enough;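 also: 0% = neutral control wells and 100% = positive control wells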
DAX1 inh: inhibitors of DAX1 repression of SF-1 activated StAR promoter | HEK293T StAR-luciferase reporter, SF-1/DAX-1 repression relief | 370,000 compounds, 1.1% hits | inhibition, % at 6.8 µM;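 active = inhibition above the mean over all tested compounds plus 3 SD, cut at about 3.6% in these data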;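 also: 0% = DAX-1 cells with DMSO and 100% = cells lacking DAX-1 with DMSO; higher inhibition means more luminescence from relief of DAX-1 repression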
hcDAF-12 act: activators of H. contortus DAF-12 nuclear receptor. AID 652067. 370,000 compounds, 1.4% hits. activation, % at 6.8 µM. HEK293 hcDAF-12 lit1-tk-luc reporter, luminescence; 0% DMSO, 100% Δ7-dafachronic acid;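 active = activation above the mean of all tested compounds plus 3 SD, cut at about 5.5% in these data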;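 also: 100% = response to 3 µM Δ7-dafachronic acid high control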
hgDAF12 agonist: agonists of H. glycines DAF-12 nuclear receptor; HEK293 GAL4-hgDAF12 UAS-luciferase reporter, agonist luminescence; normalized to butyrate control; 370,000 compounds, 1.8% hits; activation, % at 6.8 µM;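 active = activation above a cutoff set at the mean of all screened compounds plus 3 SD, cut at about 10% in these data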;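 also: 0% = DMSO wells and 100% = sodium butyrate wells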
esBAF inh: SWI/SNF esBAF complex inhibition; mouse ES cells, Bmi1-luciferase knock-in reporter, 24 h; 100% = twice the neutral-well signal; reporter increase, % at 12.5 µM; 350,000 compounds, 2% hits; AID 602393; in the data active = activation above about 40%;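 also: 0% = median of the plate's neutral control wells and 100% = double that signal; a rise in the Bmi1 reporter signal indicates esBAF inhibition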
ssDAF12 agonist: activates DAF-12 receptor from parasite S. stercoralis; HEK293 ssDAF-12/GRIP1 lit1-tk-luc reporter, luminescence; % of 3 µM dafachronic acid response; activation, % at 6.8 µM; 370,000 compounds, 1% hits; AID 652126;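 active = activation above the mean over all tested compounds plus 3 SD, cut at about 0.9% in these data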;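 also: 0% = DMSO-only wells and 100% = 3 µM delta7-dafachronic acid wells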
The depositor's hits bear a star; nt = no result given; ! = repeats disagree. This is a sample that favours compounds with a hit; in the whole collection about 4.2% have one here.

SMILES | Wnt bcat act | DAX1 inh | hcDAF-12 act | hgDAF12 agonist | esBAF inh | ssDAF12 agonist
O=C(O)[C@@H]1[C@@H](CO)[C@@H]2Cn3c(ccc(-c4ccncc4)c3=O)[C@H]1N2C(=O)C1CCC1 | nt | nt | nt | nt | -0.9 | nt
CCC(=O)N1[C@@H]2c3ccc(-c4ccc(F)cc4)c(=O)n3C[C@H]1[C@H](CO)[C@H]2C(=O)OC | nt | nt | nt | nt | 1.9 | nt
Oc1ccc2c3c1O[C@H]1c4[nH]c5c(c4CC4(O)C(C2)N(CC2CC2)CCC314)CC1(O)[C@H]2Cc3ccc(O)c4c3[C@@]1(CCN2CC1CC1)C5O4 (stereo partly specified) | 2.6 | 1.9 | 0.1 | -0.9 | nt | 0.2
CCN(CC)C(=O)c1ccc(NC(=O)CCCSc2ccccc2)cc1 | -2.2 | -0.2 | 0.1 | 0.0 | 10.2 | -1.8
O=C(Cc1c[nH]c2ccccc12)NNCc1ccc(N(CCCl)CCCl)cc1 | -1.8 | -1.1 | 3.6 | 1.3 | 1.7 | 48.6*
O=C(Cc1ccncc1)N1CCCCN2[C@H](CO)[C@H](c3ccc(C#Cc4ccccc4F)cc3)[C@@H]2C1 | nt | nt | nt | nt | 2.7 | nt
CC(C)NC(=O)N1[C@@H]2Cn3c(ccc(-c4cccc(C(=O)N(C)C)c4)c3=O)[C@H]1[C@@H](C(=O)O)[C@@H]2CO | nt | nt | nt | nt | -0.8 | nt
O=C1/C(=C/c2ccccc2)C[C@@]2(O)[C@H]3Cc4ccc(O)c5c4[C@@]2(CCN3CC2CC2)C1O5 (stereo partly specified) | nt | nt | nt | nt | 54.1* | nt
C[C@H](CO)N1C[C@H](C)[C@H](CN(C)C(=O)Oc2cccc3ccccc23)OCc2cn(nn2)CCCC1=O | nt | nt | nt | nt | -1.1 | nt
CC1OC(OC2C(O)CC(OC3C(O)CC(OC4CCC5(C)C(CCC6C5CCC5(C)C(C7=CC(=O)OC7)C(O)CC65O)C4)OC3C)OC2C)CC(O)C1O (stereo unspecified) | 0.2 | 16.4* | 3.1 | -9.0 | 2.2 | -2.1
CC=Cc1ccc2n(c1=O)C[C@H]1[C@H](CO)[C@@H](C(=O)OC)[C@@H]2N1S(=O)(=O)c1cccc(C)c1 (mixture of isomers) | nt | nt | nt | nt | -0.5 | nt
COc1cc(C2c3cc4c(cc3CC3COC(=O)C32)OCO4)cc(OC)c1O (stereo unspecified) | -20.4 | 4.2* | -0.6 | -4.0 | nt | -0.9
O=C(c1ccccc1)C1NC1c1ccccc1 (stereo unspecified) | -3.9 | 0.5 | 1.4 | 3.3 | 49.1* | -0.5
COc1ccc2c(c1OC)C(=O)OC2C1c2cc3c(cc2CCN1C)OCO3 (stereo unspecified) | 2.1 | 0.2 | 0.3 | 7.4 | -0.6 | -1.6
CC/C(=N\NC(N)=O)c1c(O)[nH]c(=O)[nH]c1=O | 73.6* | -0.3 | -0.2 | -2.4 | nt | -1.7
CCCN1[C@@H]2c3ccc(-c4cccc(C(=O)N(C)C)c4)c(=O)n3C[C@H]1[C@H](CO)[C@H]2C(=O)OC | nt | nt | nt | nt | -3.3 | nt
COC(=O)[C@@H]1[C@@H](CO)[C@@H]2Cn3c(ccc(-c4ccncc4)c3=O)[C@H]1N2CCc1ccccc1 | nt | nt | nt | nt | -0.4 | nt
O=C(Cc1ccccn1)N1CCCCN2[C@@H](CO)[C@H](c3ccc(-c4ccccc4F)cc3)[C@@H]2C1 | nt | nt | nt | nt | 4.6 | nt
CC/C(=N\Nc1ccccc1)c1c(O)[nH]c(=O)[nH]c1=O | 4.1 | 0.5 | 1.1 | 2.2 | -5.1 | -1.2
CN1C(=O)C(=Cc2ccc(N3CCCCCC3)o2)C(=O)N(C)C1=S | -2.1 | 0.4 | 0.3 | -1.0 | 40.8* | -0.8
CN1CCN(C(=O)COc2ccc(-c3nc4ccccc4s3)cc2)CC1 | nt | 3.9* | 4.8 | 11.4* | -68.7 | -0.3
COc1ccc(-c2cc(=NCCCCCC(=O)O)c3cc(C)ccc3o2)cc1 | -2.1 | 2.4 | 2.5 | 10.6*! | nt | -0.8
CC(=O)C1=C(C)OC(N)=C(C(=O)OC(C)C)C12C(=O)Nc1ccccc12 (stereo unspecified) | -0.3 | 0.1 | 6.2* | 1.0 | -6.8 | -0.6
CN1CCN(C(=O)COc2ccc3ccccc3c2)CC1 | -2.4 | -0.3 | 0.6 | 2.9 | 4.0 | 0.1
COC(=O)C1=C(N)Oc2cc(C)oc(=O)c2C12C(=O)Nc1ccccc12 (stereo unspecified) | -0.6 | -0.4 | 5.1 | -1.6 | nt | 1.0*
